Assay outcomes deposited in PubChem by National Center for Advancing Translational Sciences (NCATS).
Only some compounds are listed: those with a hit (about 2.2% of all), similar ones and a draw of the others.
BRCA1 expr up: qHTS Assay to Identify Small Molecule Activators of BRCA1 Expression; MCF7-BRCA1-FFLuc reporter, luminescence, 48 h; response scale: scaled: vehicle 0%, 10 µM genistein 100%; Potency, µM (top dose mostly 46.1 µM), most hits filed as activators; 1.1% of 380,000 active; AID 624202, 2012; further: nearly all actives have a fitted effect of over 80% in size
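MCF7-BRCA1-FFLuc cells, 2000/well in phenol-red-free MEM, attached 2 h then treated 48 h at 37 C. Luciferase luminescence read 15 min after reagent; normalized to genistein maximum activation (10microM) and DMSO, concentration-response fitted.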
TrxR1 inh: qHTS Assay for Inhibitors of Mammalian Selenoprotein Thioredoxin Reductase 1 (TrxR1): qHTS | Thioredoxin reductase 1, cytoplasmic (Rattus norvegicus), O89049 | recombinant rTrxR1, NADPH fluorescence consumption, selenite substrate | Potency, µM (highest dose often 114 µM), usual class: inhibitors | 1% of 390,000 active; further: nearly all actives have a fitted effect of over 65% in size
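Rat TrxR1 (90 nM in the dispensed reagent) was pre-reduced with 400 uM NADPH for 5 min at room temperature, then incubated with compound for 15 min. After 400 uM selenite was added, NADPH fluorescence (Ex 340/Em 450 nm) was followed for 8 min.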
mIDH1 inhibitor: qHTS for Inhibitors of mutant isocitrate dehydrogenase 1 (IDH1): qHTS. Isocitrate dehydrogenase [NADP] cytoplasmic (Homo sapiens), O75874. IDH1-R132H enzyme, NADPH consumption, diaphorase/resazurin fluorescence. Potency, µM (highest dose often 76.6 µM), most hits filed as inhibitors. 0.093% of 390,000 active. AID 602179, 2012; further: nearly all actives have a fitted effect of over 65% in size
Target sequence (O75874 whole entry R132H, stated change not applied): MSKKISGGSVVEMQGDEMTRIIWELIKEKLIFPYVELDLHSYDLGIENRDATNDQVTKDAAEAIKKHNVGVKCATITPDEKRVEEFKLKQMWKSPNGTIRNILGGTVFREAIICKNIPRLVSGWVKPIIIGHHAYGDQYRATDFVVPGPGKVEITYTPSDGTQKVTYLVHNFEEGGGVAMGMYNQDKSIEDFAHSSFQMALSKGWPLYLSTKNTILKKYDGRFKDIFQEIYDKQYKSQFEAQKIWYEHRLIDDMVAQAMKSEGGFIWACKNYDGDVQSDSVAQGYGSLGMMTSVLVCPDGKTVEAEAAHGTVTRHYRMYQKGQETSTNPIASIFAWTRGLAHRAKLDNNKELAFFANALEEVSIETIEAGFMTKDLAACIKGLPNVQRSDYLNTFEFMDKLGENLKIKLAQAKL
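IDH1-R132H (0.5 ug/mL dispensed) in pH 7.5 Tris buffer was preincubated 30 min with compound, then given a substrate mix of 0.016 mM NADPH and 2 mM alpha-KG for 80 min at room temperature; remaining NADPH was read by diaphorase/resazurin fluorescence.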
TrxR1 substrate: qHTS Assay for Substrates of Mammalian Selenoprotein Thioredoxin Reductase 1 (TrxR1): qHTS; Potency, µM (highest dose often 114 µM); 0.01% of 390,000 active; Thioredoxin reductase 1, cytoplasmic (Rattus norvegicus), O89049; purified TrxR1 substrate turnover, NADPH consumption readout; further: nearly all actives have a fitted effect of over 50% in size
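Rat TrxR1, dispensed at 90 nM, was prereduced with 400 uM NADPH (final) for 5 min at ~22 deg C, then incubated with compound 15 min before 400 uM selenite. A first-read NADPH fluorescence drop versus no-compound background flagged substrates.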
IL-2 act: qHTS of IL-2 Activators; IL-2 activation reporter assay, cell-based qHTS; stimulated with anti-CD3/CD4/CD28 beads; in transgenic mouse T cells; activation, % (series mostly up to about 46 µM); 0.065% of 360,000 active; in the data active means activation above about 50%; inconclusive means mostly about 30% to 49%
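Unstimulated transgenic mouse T cells, 750 per well, received compound and, after 60 minutes, anti-CD3/anti-CD4 bead plus anti-CD28 stimulation. EGFP and DsRed were quantified after 18 hours.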
Giardia kill: Small Molecules that selectively kill Giardia lamblia: qHTS; Giardia lamblia trophozoite viability; AID 540267, 2011; 0.15% of 340,000 active; activity change, % at 7.66 µM, hits read low; in the data active means activity change below about -80%; inconclusive means between about -30% and that limit;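 further: parasites exposed to compound for two days anaerobically before the ATP read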
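Viability, read as ATP luminescence: trophozoites at 100 cells/well, compound added, 48 hrs anaerobic at 37 deg C, then 15-30 min room-temperature development before reading.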
Of the large screens only hits and unclear results are named; the others gave an inactive call; ! = not confirmed by another sample. Unless noted, the call rests on the fitted dose curve; in most records, active means well fitted curve in the direction sought with a large enough effect; inconclusive means small, poorly fitted or top-dose-only effect, or another doubt; inactive means no such curve, though single readings can be large; an effect the other way counts as inactive or inconclusive.

Cc1ccc(CNC(=O)C2CCN(S(=O)(=O)c3cccs3)CC2)o1	TrxR1 inh 8.9µM
COc1ccc(C(Nc2cc(C)ccn2)c2ccc3ccc(C)nc3c2O)cc1 (stereo not given)	TrxR1 inh 14µM
CCn1c(C)nc2cc(C(=O)NNC(=S)Nc3ccc(Cl)cc3)ccc21	none
Cc1nc2ccccc2nc(=O)c1NNc1ccccc1	BRCA1 expr up 5µM!
COc1ccc(CNC(=O)Cc2coc3ccc(C)cc23)cc1	none (no result: BRCA1 expr up, IL-2 act, Giardia kill)
CC(C)c1cnc2c(c1SCC(=O)Nc1ccc(C(N)=O)cc1)c(=O)n(C)c(=O)n2C	none (no result: BRCA1 expr up, IL-2 act, Giardia kill)
CCOc1cccc(C2c3[nH]c4ccccc4c3CCN2C(=O)Cc2cccc(OCC)c2OCC)c1 (stereo not given)	none (no result: IL-2 act, Giardia kill)
CN(C(=O)CSc1nc2ccccc2n1CC(=O)N(C)C1CCCCC1)c1ccc(F)cc1	none (no result: BRCA1 expr up, IL-2 act, Giardia kill)
CC1CCCCC1NC(=O)CSc1ccsc1[N+](=O)[O-] (stereo not given)	Giardia kill inconclusive
COc1cc(OC)c(C2CC(=O)N3CN(c4ccccc4)CSC3=C2C#N)cc1OC (stereo not given)	TrxR1 inh 32µM
CCOC(=O)c1c(N2C(=O)C=CC2=O)sc(C)c1C	TrxR1 inh 2.2µM
COc1ccc(N(CC(=O)Nc2ccc(Cl)cc2)S(=O)(=O)c2c(C)n[nH]c2C)cc1	none
COc1ccc(Cn2c(CO)cnc2SCc2cccc(C)c2)cc1	none (no result: IL-2 act, Giardia kill)
CN(C)C(=S)SCC(=O)Nc1ccc(Cl)cc1Cl	BRCA1 expr up 10µM
CCOc1ccc(C(=O)NCCS(=O)(=O)N2CCN(c3ccccc3F)CC2)cc1OCC	none (no result: BRCA1 expr up, IL-2 act, Giardia kill)
COc1ccc(C(=O)NCCn2ccc3ccccc32)cc1	BRCA1 expr up inconclusive
Clc1ccccc1CSc1ncn(-c2ccccc2)n1	none
Cc1ccc(C2C(C(=O)c3ccco3)=C(O)C(=O)N2c2nnc(C)s2)cc1 (stereo not given)	none
COC(=O)c1cc(=O)nc2sc3cc(OC)ccc3n12	none
O=C(NNC(=S)Nc1ccccc1Cl)c1ccccc1Br	BRCA1 expr up 8.9µM
CCOC(=O)c1cc(-c2ccc(OC)cc2)n[nH]1	BRCA1 expr up 11µM
Cc1nc(N)sc1N=Nc1ccccc1C(F)(F)F	BRCA1 expr up 7.1µM
COc1ccc(CCNC(=O)Cc2c(C)c3cc(OC)c(OC)cc3oc2=O)cc1	none (no result: BRCA1 expr up, IL-2 act, Giardia kill)
Cc1ccc(-n2ncc3c(NC4CCCC4)ncnc32)cc1	none (no result: BRCA1 expr up, IL-2 act, Giardia kill)
COC(=O)c1cc(NC(=O)c2nn(C)c3c2CSc2ccccc2-3)cc(C(=O)OC)c1	none (no result: BRCA1 expr up, IL-2 act, Giardia kill)
Fc1ccc(CNc2nc(-c3ccco3)cc(C(F)(F)F)n2)cc1	TrxR1 inh 25µM
Cc1ccc(C(=O)N2c3ccccc3CC2C)o1 (stereo not given)	BRCA1 expr up 4µM
O=C(CC(=O)c1ccccc1)CS(=O)(=O)c1ccccc1	none
Cc1ccc(NC(=O)c2cnccn2)cc1C	BRCA1 expr up 7.9µM
Cc1cccnc1NC(=S)Nc1ccc(F)cc1F	BRCA1 expr up inconclusive
CCN1c2ccccc2NC2N=C(OC)C(c3ccccc3)C21 (stereo not given)	TrxR1 inh 20µM
COC(=O)c1ccc(CSc2nnc(C)s2)cc1	none
Cc1ccc2oc(-c3ccco3)cc(=O)c2c1	BRCA1 expr up 3.5µM, TrxR1 inh inconclusive
C/C(=C\C(=O)c1ccccc1)Nc1ccc2c(c1)OCO2	BRCA1 expr up 7.94µM, TrxR1 inh inconclusive
CSc1nc(-c2ccco2)nn1C(=O)c1ccc(C)cc1	TrxR1 inh 20µM
COc1cccc(-n2cc(C(=O)NCc3ccc(C)cc3)c3ccccc3c2=O)c1	none (no result: BRCA1 expr up, IL-2 act, Giardia kill)
CN(c1ccc(C(=O)Nc2ccc3c(c2)OCO3)cc1)S(C)(=O)=O	BRCA1 expr up 6.31µM, Giardia kill inconclusive
O=C(CSc1nnc(-c2cccs2)o1)Nc1cccc(C(F)(F)F)c1	none (no result: BRCA1 expr up, IL-2 act, Giardia kill)
O=C(Nc1ccc2c(c1)ncn2C1CCCCC1)c1ccco1	BRCA1 expr up 13µM
CCC(C)Nc1nc(N)c([N+](=O)[O-])c(Nc2ccccc2OC)n1 (stereo not given)	none
Cc1cccc(NC(c2ccc(C)s2)c2ccc3ccc(C)nc3c2O)n1 (stereo not given)	TrxR1 inh 71µM
CCOC(=O)c1ccc(NC(=O)CN2C(=O)c3cccnc3Oc3ccc(Cl)cc32)cc1	none (no result: BRCA1 expr up, IL-2 act, Giardia kill)
Cc1cccc(N2CCN(C(=S)Nc3ccc4nc(N5CCN(C)CC5)cc(C)c4c3)CC2)c1C	Giardia kill -82
CCOC(=O)c1[nH]c(=O)[nH]c1COC(=O)c1cc2ccccc2o1	TrxR1 inh 3.2µM
Cc1cc(/C=C/c2ccnc3ccccc23)ccc1N(C)C	none (no result: BRCA1 expr up, mIDH1 inhibitor, IL-2 act, Giardia kill)
CCN1CCC2(CC1)N=C(c1ccc(F)cc1)C(=S)N2C(=O)c1ccc(C(C)(C)C)cc1	none
O=C(Nc1ccc(F)cc1F)c1cc2ccc3cccnc3c2[nH]1	none (no result: BRCA1 expr up, IL-2 act, Giardia kill)
O=C(NCCn1ccc2ccccc21)c1ccc2c(c1)OCO2	BRCA1 expr up 2.5µM
Cn1c(=O)c(=O)n(C)c2cc(S(=O)(=O)N3CCCC3C(=O)Nc3cccc(F)c3)ccc21 (stereo not given)	none (no result: BRCA1 expr up, IL-2 act, Giardia kill)
O=[N+]([O-])c1cc(Cl)c2cccnc2c1O	none
CC1CCc2c(sc(NC(=O)COC(=O)C3CCCO3)c2C#N)C1 (stereo not given)	none
CC(=O)c1cccc(NC(=O)Nc2ccc3c(c2)OCO3)c1	BRCA1 expr up 11.2µM
